# High-throughput results: PubChem, National Center for Advancing Translational Sciences (NCATS)
# Sm TGR block – qHTS Assay for the Inhibitors of Schistosoma Mansoni Peroxiredoxins | purified TGR, DTNB reduction, TNB absorbance 405 nm | 360,000 compounds, 3% hits | Potency, µM (series often up to 114 µM), inactives show at the top dose activity change, negative = inhibition, most hits filed as inhibitors; note: nearly all actives have a fitted effect of over 60% in size
#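 Kinetic colorimetric format: TGR-catalysed, NADPH-driven DTNB reduction monitored via TNB absorbance. Enzyme dispensed at 20 nM; compound exposure 15 min at room temperature before reaction start.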
# RE007 growth inh – qHTS Assay for Inhibitors of the HIV-1 protein Vpr. S. pombe RE007 Vpr strain, BacTiter-Glo ATP luminescence, 24 h. AID 651644, 2012. 360,000 compounds, 0.21% hits. Potency, µM (highest dose often 92.2 µM), for the others: at the top dose activity change, negative = less growth, usual class: inhibitors; active = well fitted falling curve with a large enough effect; inconclusive = small, poorly fitted or top-dose-only effect; inactive = no such curve, though single readings can be large or run the other way; note: nearly all actives have a fitted effect of over 50% in size
#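 Fission yeast RE007 carrying one integrated HIV-1 vpr copy, seeded at OD 0.01 in PMG+AL medium with 23 nL pinned compound. Grown 24 h at 30 degrees; viability read by BacTiter-Glo luminescence after 5 min.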
# AmpC detergent – qHTS Inhibitors of AmpC Beta-Lactamase (assay with detergent); Potency, µM (series often up to 114 µM), for the others: top-dose activity change, negative = inhibition, most hits filed as inhibitors; AmpC hydrolysis of nitrocefin, absorbance 480 nm, 0.01% Triton; P00811; AID 485294, 2010; 370,000 compounds, 0.041% hits;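 note: 0% = no-compound wells and -100% = no-enzyme wells; nearly all actives have a fitted effect of over 25% in size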
# Target sequence (P00811 whole entry, looked up): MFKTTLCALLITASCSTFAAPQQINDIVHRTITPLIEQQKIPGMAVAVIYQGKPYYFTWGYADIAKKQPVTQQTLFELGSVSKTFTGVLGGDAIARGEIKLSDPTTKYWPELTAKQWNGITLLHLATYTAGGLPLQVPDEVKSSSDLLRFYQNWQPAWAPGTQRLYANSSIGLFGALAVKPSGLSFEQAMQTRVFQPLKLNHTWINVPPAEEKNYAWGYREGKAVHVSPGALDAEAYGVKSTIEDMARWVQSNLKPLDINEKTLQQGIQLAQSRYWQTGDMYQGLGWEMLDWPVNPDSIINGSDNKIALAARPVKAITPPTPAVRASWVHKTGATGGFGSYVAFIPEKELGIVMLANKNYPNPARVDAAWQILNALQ
#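 AmpC (5.3 nM in the dispensed reagent) in 20 mM phosphate pH 7.0 with 0.01% (detergent screen) or 0.0001% Triton X-100 was preincubated with compounds for 15 min at room temperature. Nitrocefin was then added from an 800 uM solution, and hydrolysis was followed at 480 nm.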
# AmpC inh no detg – qHTS Inhibitors of AmpC Beta-Lactamase (assay without detergent). P00811. AmpC nitrocefin hydrolysis, absorbance 480 nm, 0.0001% Triton. Potency, µM (series often up to 57.1 µM), for inactives: at the highest dose activity change, negative = inhibition, usual class: inhibitors. 330,000 compounds, 0.52% hits. AID 485341, 2010;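 note: plate controls were no compound for no effect and no enzyme for full effect; nearly all actives have a fitted effect of over 20% in size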
#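 AmpC (5.3 nM in the dispensed reagent) in 20 mM phosphate pH 7.0 with 0.01% (detergent screen) or 0.0001% Triton X-100 was preincubated with compounds for 15 min at room temperature. Nitrocefin was then added from an 800 uM solution, and hydrolysis was followed at 480 nm.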
# AMA1-RON2 inh – qHTS for Inhibitors of AMA1-RON; Towards Development of Antimalarial Drug Lead: Primary Screen | Plasmodium falciparum AMA1 (3D7) - RON2 peptide interaction | AlphaScreen AMA1-biotinylated RON2 peptide binding | 360,000 compounds, 0.2% hits | Potency, µM (titrated, usually from 58.2 µM), for the others: at the highest dose activity change, negative = inhibition, hits mostly inhibitors | AID 720542, 2013;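 note: 0% = vehicle wells and -100% = peptide control; nearly all actives have a fitted effect of over 45% in size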
#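 AMA1 (3D7) with his tag at 25 nM final met compounds first, then biotinylated RON2 peptide at 25 nM; detection used donor plus acceptor beads, 10 µg/mL apiece, read by AlphaScreen after 30 min at room temperature.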
# * hit, by the source's call; ? = inconclusive; . = not tested or not shown; [ ] = remark or other dose. Shown are actives, neighbours in structure and some others; about 3.2% of the full set was active somewhere. Unless noted, calls come from the whole dose curve; as a rule, active = well fitted curve in the direction sought with a large enough effect; inconclusive = small, poorly fitted or top-dose-only effect, or another doubt; inactive = no such curve, though single readings can be large; an effect the other way counts as inactive or inconclusive. Unless noted, % is set by controls: 0 for no effect and ±100 for the full control effect; potency is the fitted concentration of half-maximal effect.
SMILES,Sm TGR block,RE007 growth inh,AmpC detergent,AmpC inh no detg,AMA1-RON2 inh
O=C(NCc1ccco1)C(c1cccs1)N(C(=O)C1COc2ccccc2O1)c1cccc(O)c1 (centres undefined),35µM*,-1%,5%,-17%,7%
NC1=C(Cl)C(=O)c2ccccc2C1=O,.,25µM*,.,.,2%
Cc1c(S(=O)(=O)c2ccccn2)c(N)n(Cc2ccccc2)c1C,2µM*,2%,10%,6%,-18%
CCc1ccc(-n2nc(C)c3c(C(=O)N4CCN(c5cccc(Cl)c5)CC4)cc(C)nc32)cc1,9%,.,12%,.,.
O=C(CCN1C(=O)/C(=C\c2ccco2)SC1=S)Nc1ccc(C(=O)O)c(O)c1,18µM*,-14%,?,-57%,-6%
O=C(CSc1nnc(-c2ccc(Br)o2)n1Cc1ccccc1)c1ccccc1F,35µM*,-11%,-2%,-17%,3%
O=C(CCl)N1CCN(S(=O)(=O)Cc2ccccc2)CC1,16µM*,8%,-2%,-15%,0%
O=[N+]([O-])c1ccccc1/C=N\N1CCN(Cc2ccccc2Cl)CC1,5%,4%,?,-18%,20µM*
COc1ccc(Nc2nnc(SCC(=O)c3cc4ccccc4o3)s2)cc1,5%,19%,-7%,-50%,59%
O=C(CC(Nc1ccccc1Cl)C(=O)O)c1ccccc1 (centres undefined),.,-10%,7%,-21%,21%
COCCNC(=O)Cn1cc2c(n1)CCC(C)C2 (centres undefined),3%,3%,?,-11%,-1%
O=C(CSc1nc2c(c(=O)[nH]1)CN(Cc1ccc3c(c1)OCO3)CC2)Nc1ccc(F)cc1,6%,.,-7%,.,.
CC(c1ccccc1)N1CCN(C(=O)CCl)CC1 (centres undefined),45µM*,-8%,-2%,-14%,-2%
O=C(CSc1nc(=O)n(Cc2ccco2)c2c1CCC2)NCc1ccc(Cl)cc1,-31%,.,4%,.,.
CCS(=O)(=O)c1ncc(Cl)c(C(=O)N2CCN(c3cccc(Cl)c3)CC2)n1,7.1µM*,.,1%,.,.
Clc1ccc(CCNCc2ccncc2)c(Cl)c1,28µM*,7%,?,-7%,?
O=C(CN1CCN(Cc2ccccc2Cl)C1=O)NCc1ccccc1Cl,5µM*,.,9%,.,.
COC(=O)/C(=C\c1ccc([N+](=O)[O-])o1)NC(=O)c1ccccc1,?,-4%,-4%,-15%,-4%
Cc1ccc(-c2ccc(=O)n(CC(=O)NCCc3ccccc3)n2)cc1,7%,.,1%,.,.
CC1CCc2nn(CC(=O)NCCN3CCOCC3)cc2C1 (centres undefined),4%,-6%,0%,11µM*,-1%
Cc1c(O)ccc2cc(S(=O)(=O)c3ccccc3)c(=O)oc12,-28%,25%,-1%,-15%,4%
COc1cc(-c2c(C#N)c(N)nc3c2CCCC3)ccc1O,20µM*,-15%,?,-19%,9%
COc1ccc(-c2nc(CSCC(=O)NC3CCCc4ccccc43)c(C)o2)cc1OC (centres undefined),0%,-10%,-2%,118%,-9%
Oc1ccccc1C1=NN(c2ccccc2)C(c2ccc(F)cc2)C1 (centres undefined),-34%,0%,-8%,-32%,68%
Cc1ccccc1CNC(=O)Cn1c(=O)c2cccn2c2cccnc21,0%,.,-7%,.,.
O=C(c1cccs1)c1no[n+]([O-])c1C(=O)c1cccs1,0.1µM*,28µM*,0%,-15%,-4%
